Measured values: PubChem BioAssay (NCI)
About 79,000 compounds went through this panel and 15% of them were active in at least one assay; those are over-represented in the sample as a whole. Active and inactive are the calls of the source. Cut-off read from the data, not from the text of the source: active = growth inhibition above about 70%; inactive = the rest.

How the values were obtained:
[1] = NCI Yeast Anticancer Drug Screen. Data for the rad52 strain (AID 147);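 note: 0% = growth of vehicle-treated control cultures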; details: S. cerevisiae rad52 mutant growth inhibition, active compounds read high
Method in brief: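 Read-out: growth inhibition versus vehicle-treated controls. Cells were a DNA repair-deficient yeast strain treated with compounds.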

[2] = NCI Yeast Anticancer Drug Screen. Data for the wt1 strain (AID 149);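 note: 0% = growth of vehicle-treated wt1 cultures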; details: S. cerevisiae wt1 strain (SPY 50644) growth inhibition, active compounds read high
Method in brief: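 Compounds are added to wt1 yeast cultures. Growth is then measured. Inhibition is expressed relative to vehicle-treated controls.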

[3] = NCI Yeast Anticancer Drug Screen. Data for the rad50EPP+ strain (AID 151);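 note: 0% = growth of vehicle-treated control cultures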; details: S. cerevisiae rad50 mutant strain, active compounds read high
Method in brief: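 Growth inhibition read against vehicle controls in rad50EPP+ yeast, a strain altered in DNA damage repair, after compound exposure.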

[4] = NCI Yeast Anticancer Drug Screen. Data for the mgt1 strain (AID 153); details: S. cerevisiae mgt1 mutant growth inhibition, active compounds read high
Method in brief: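 mgt1 yeast grown with test compound; read-out is growth inhibition versus vehicle-treated cultures.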

[5] = NCI Yeast Anticancer Drug Screen. Data for the rad50 strain (AID 155);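 note: 0% = growth of vehicle-only cultures of the same strain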; details: S. cerevisiae rad50 strain growth inhibition, active compounds read high
Method in brief: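 Inhibition values express reduced yeast growth in compound-treated cultures relative to vehicle-treated controls.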

[6] = NCI Yeast Anticancer Drug Screen. Data for the mec2-1 strain (AID 157); details: S. cerevisiae mec2-1 strain, active compounds read high
Method in brief: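 Yeast mec2-1 mutant treated with compound. Readout: growth inhibition vs vehicle controls.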

[7] = NCI Yeast Anticancer Drug Screen. Data for the rad14 strain (AID 159);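 note: 0% = growth of vehicle-treated control cultures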; details: S. cerevisiae rad14 strain growth inhibition, active compounds read high
Method in brief: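 A mutant yeast strain defective in DNA damage repair is treated with compound; inhibition of its growth is scored against untreated, vehicle-exposed cultures.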

[8] = NCI Yeast Anticancer Drug Screen. Data for the sgs1 mgt1 strain (AID 161);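 note: 0% = growth of cultures given vehicle only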; details: S. cerevisiae sgs1 mgt1 strain, active compounds read high
Method in brief: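 Genetically altered yeast, compound exposure, growth inhibition relative to vehicle.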

[9] = NCI Yeast Anticancer Drug Screen. Data for the CLN2oe strain (AID 163);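 note: 0% = growth of vehicle-only control cultures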; details: S. cerevisiae CLN2oe strain, active compounds read high
Method in brief: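 Read-out: yeast growth inhibition, expressed relative to vehicle-only controls. The strain bears an engineered cell-cycle alteration.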

[10] = NCI Yeast Anticancer Drug Screen. Data for the cln2 rad14 strain (AID 165);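 note: 0% = growth equal to vehicle treated cultures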; details: S. cerevisiae cln2 rad14 strain, active compounds read high
Method in brief: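 cln2 rad14 yeast strain; compound exposure; growth inhibition read vs vehicle controls.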

[11] = NCI Yeast Anticancer Drug Screen. Data for the bub3 strain (AID 167); details: S. cerevisiae bub3 mutant strain, active compounds read high
Method in brief: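 Steps: expose the mutant yeast strain to compound; grow alongside vehicle-treated cultures; measure growth; express inhibition against the vehicle cultures.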

[12] = NCI Yeast Anticancer Drug Screen. Data for the wt2 strain (AID 169);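 note: 0% = growth of vehicle-treated yeast cultures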; details: S. cerevisiae wt2 strain growth inhibition, active compounds read high
Method in brief: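 Read-out: growth inhibition versus vehicle-treated control cultures after compound exposure of the yeast strain.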

[13] = NCI Yeast Anticancer Drug Screen. Data for the mlh1 strain (AID 171);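 note: 0% = growth of vehicle-treated control cultures of the same strain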; details: S. cerevisiae mlh1 strain growth inhibition, active compounds read high
Method in brief: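 Read-out: growth inhibition versus vehicle controls. Strain: engineered yeast with a defined DNA repair or cell cycle defect, compound-treated.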

[14] = NCI Yeast Anticancer Drug Screen. Data for the sgs1 strain (AID 173);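 note: 0% = growth of vehicle-only control cultures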; details: S. cerevisiae sgs1 mutant, active compounds read high
Method in brief: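 Read-out: yeast growth inhibition relative to vehicle controls, following compound exposure of a strain with a defined DNA repair/cell cycle alteration.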

[15] = NCI Yeast Anticancer Drug Screen. Data for the mlh1 rad18 strain (AID 175); details: S. cerevisiae mlh1 rad18 strain growth inhibition, active compounds read high
Method in brief: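 Yeast w/ defined DNA-repair lesions; compound exposure; growth vs vehicle controls → % inhibition.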

[16] = NCI Yeast Anticancer Drug Screen. Data for the rad18 strain (AID 177); details: S. cerevisiae rad18 mutant growth inhibition, active compounds read high
Method in brief: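 Readout: growth inhibition vs vehicle controls. Cells: genetically altered yeast strain, DNA repair defect.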

[17] = at 5.0 µM (retest, dose inferred, filed as 0.5)
[18] = at 50.0 µM (retest, dose inferred, filed as 5.0)

Measured: growth inhibition

CC1(Cl)CC(O)C2(CC1Br)C1(C)OC1C1OC1(Br)C2(C)C (stereo unspecified)
active: [1]; at 100.0 µM 98% | [2]; at 100.0 µM 98% | [3]; at 100.0 µM 73% | [4]; at 33.0 µM 74% | [4]; at 100.0 µM 98% | [5]; at 33.0 µM 73% | [5]; [18] 79% | [5]; at 100.0 µM 97% | [6]; at 100.0 µM 98% | [7]; at 100.0 µM 97% | [8]; [18] 86% | [9]; at 100.0 µM 98% | [11]; [18] 89% | [11]; at 50.0 µM 73.5% | [11]; at 100.0 µM 98% | [12]; at 100.0 µM 98% | [13]; at 100.0 µM 97% | [14]; at 33.0 µM 78% | [14]; at 100.0 µM 98% | [15]; [18] 80% | [16]; at 33.0 µM 76% | [16]; at 100.0 µM 98%
inactive: [1]; at 1.2 µM 14% | [1]; at 3.7 µM 19% | [1]; at 11.0 µM 31% | [1]; at 33.0 µM 66% | [2]; at 1.2 µM 1% | [2]; at 3.7 µM -20% | [2]; at 11.0 µM -2% | [2]; at 33.0 µM 60% | [3]; at 1.2 µM -9% | [3]; at 3.7 µM -12% | [3]; at 11.0 µM -21% | [3]; at 33.0 µM 2% | [4]; at 1.2 µM -18% | [4]; at 3.7 µM -14% | [4]; at 11.0 µM -1% | [5]; at 1.2 µM -8% | [5]; at 3.7 µM -12% | [5]; [17] 12% | [5]; at 11.0 µM 1% | [5]; at 50.0 µM 62.6% | [6]; at 1.2 µM -29% | [6]; at 3.7 µM -21% | [6]; [17] 0% | [6]; at 11.0 µM -23% | [6]; at 33.0 µM 39% | [6]; [18] 53% | [6]; at 50.0 µM 59.2% | [7]; at 1.2 µM -18% | [7]; at 3.7 µM -14% | [7]; at 11.0 µM -23% | [7]; at 33.0 µM 61% | [8]; [17] 2% | [8]; at 50.0 µM 67.8% | [9]; at 1.2 µM 2% | [9]; at 3.7 µM 3% | [9]; at 11.0 µM 5% | [9]; at 33.0 µM 31% | [10]; [17] 33% | [10]; [18] 58% | [10]; at 50.0 µM 42.5% | [11]; at 1.2 µM -15% | [11]; at 3.7 µM 1% | [11]; [17] 29% | [11]; at 11.0 µM 1% | [11]; at 33.0 µM 35% | [12]; at 1.2 µM -10% | [12]; at 3.7 µM -5% | [12]; at 11.0 µM -1% | [12]; at 33.0 µM 62% | [13]; at 1.2 µM -19% | [13]; at 3.7 µM -22% | [13]; at 11.0 µM -18% | [13]; at 33.0 µM 66% | [14]; at 1.2 µM -25% | [14]; at 3.7 µM -33% | [14]; at 11.0 µM -17% | [15]; [17] -13% | [15]; at 50.0 µM 62.6% | [16]; at 1.2 µM -15% | [16]; at 3.7 µM -7% | [16]; at 11.0 µM 25%

c1ccc2c(c1)Oc1cccc3cccc-2c13
inactive: [1]; at 1.2 µM 5% | [1]; at 3.7 µM 3% | [1]; at 11.0 µM 5% | [1]; at 33.0 µM 38% | [1]; at 100.0 µM 58% | [2]; at 1.2 µM -11% | [2]; at 3.7 µM 1% | [2]; at 11.0 µM -8% | [2]; at 33.0 µM 3% | [2]; at 100.0 µM 10% | [3]; at 1.2 µM 11% | [3]; at 3.7 µM 8% | [3]; at 11.0 µM 34% | [3]; at 33.0 µM 43% | [3]; at 100.0 µM 63% | [4]; at 1.2 µM -1% | [4]; at 3.7 µM -8% | [4]; at 11.0 µM 1% | [4]; at 33.0 µM 16% | [4]; at 100.0 µM 27% | [5]; at 1.2 µM -2% | [5]; at 3.7 µM 8% | [5]; at 11.0 µM 5% | [5]; at 33.0 µM 23% | [5]; at 50.0 µM 67.2% | [5]; at 100.0 µM 62% | [6]; at 1.2 µM -6% | [6]; at 3.7 µM 4% | [6]; at 11.0 µM -3% | [6]; at 33.0 µM 2% | [6]; at 50.0 µM 17.6% | [6]; at 100.0 µM 20% | [7]; at 1.2 µM 0% | [7]; at 3.7 µM 6% | [7]; at 11.0 µM 21% | [7]; at 33.0 µM 36% | [7]; at 100.0 µM 39% | [8]; [17] 0% | [8]; [18] 43% | [8]; at 50.0 µM 47.6% | [9]; at 1.2 µM 18% | [9]; at 3.7 µM 16% | [9]; at 11.0 µM 8% | [9]; at 33.0 µM 14% | [9]; at 100.0 µM 18% | [10]; [17] 34% | [10]; [18] 20% | [10]; at 50.0 µM 25.4% | [11]; at 1.2 µM 6% | [11]; at 3.7 µM -6% | [11]; [17] -5% | [11]; at 11.0 µM -3% | [11]; at 33.0 µM 17% | [11]; [18] 55% | [11]; at 50.0 µM 56.4% | [11]; at 100.0 µM 36% | [12]; at 1.2 µM 2% | [12]; at 3.7 µM 0% | [12]; at 11.0 µM 1% | [12]; at 33.0 µM 15% | [12]; at 100.0 µM 36% | [13]; at 1.2 µM 7% | [13]; at 3.7 µM 15% | [13]; at 11.0 µM 14% | [13]; at 33.0 µM 31% | [13]; at 100.0 µM 52% | [14]; at 1.2 µM 11% | [14]; at 3.7 µM 13% | [14]; at 11.0 µM 13% | [14]; at 33.0 µM 39% | [14]; at 100.0 µM 60% | [15]; at 50.0 µM 42.7% | [16]; at 1.2 µM 22% | [16]; at 3.7 µM 26% | [16]; at 11.0 µM 25% | [16]; at 33.0 µM 56%
active: [5]; [17] 95% | [5]; [18] 98% | [6]; [17] 99% | [6]; [18] 99% | [15]; [17] 100% | [15]; [18] 99% | [16]; at 100.0 µM 71%
